The supplement of paper PMC13380429

System: Vero E6 infected with SARS-CoV-2
Assay: inhibition of SARS-CoV-2 cytopathic effect; higher = more antiviral protection, active = above 15
Details: 48 h

Measured: inhibition of SARS-CoV-2 cytopathic effect

O=c1c(O)c(-c2cc(O)c(O)c(O)c2)oc2cc(O)cc(O)c12 [myricetin]
inactive: 1 nM -0.44% | 8.33 nM 0.2% | 100 nM 3.15% | 833.33 nM 5.8% | 10000 nM 0.05%

C[C@@H](O[C@H]1OCCN(Cc2nn[nH]c2CN(C)C)[C@H]1c1ccc(F)cc1)c1cc(C(F)(F)F)cc(C(F)(F)F)c1
inactive: 1 nM -0.75% | 8.33 nM -1.76% | 100 nM -0.97% | 833.33 nM -4.49% | 10000 nM 7.29%

Cc1cnc(Nc2ccc(OCCN3CCCC3)cc2)nc1Nc1cccc(S(=O)(=O)NC(C)(C)C)c1 [fedratinib]
inactive: 1 nM -3.17% | 8.33 nM 1.42% | 100 nM -0.42% | 833.33 nM -3.59% | 10000 nM -18.4%

Oc1ccc(Cl)cc1 [parachlorophenol]
inactive: 1 nM 1.78% | 8.33 nM -0.13% | 100 nM 1.68% | 833.33 nM 2.25% | 10000 nM -1.37%

COc1ccc(CCO[C@@H]2CCCC[C@H]2N2CC[C@@H](O)C2)cc1OC [vernakalant]
inactive: 1 nM -0.46% | 8.33 nM 0.39% | 100 nM -0.75% | 833.33 nM 1.67% | 10000 nM -1.63%

CN[C@@H](C)C(=O)N[C@H](C(=O)N1CCC[C@H]1c1nc(C(=O)c2ccc(F)cc2)cs1)C1CCCCC1
inactive: 1 nM 1.96% | 8.33 nM 2.97% | 100 nM 0.97% | 833.33 nM -3.07% | 10000 nM -4.24%

CCOC(=O)NNc1ccc(N(CC)CC(C)O)nn1 (stereo not given) [cadralazine]
inactive: 1 nM -0.85% | 8.33 nM -0.3% | 100 nM -1.93% | 833.33 nM -1.81% | 10000 nM 0.1%

CCNC(=O)[C@@H]1CCCN1C(=O)[C@H](CCCNC(=N)N)NC(=O)[C@H](CC(C)C)NC(=O)[C@@H](CC(C)C)NC(=O)[C@H](Cc1ccc(O)cc1)NC(=O)[C@H](CO)NC(=O)[C@H](Cc1c[nH]c2ccccc12)NC(=O)[C@H](Cc1c[nH]cn1)NC(=O)[C@@H]1CCC(=O)N1 [leuprolide]
inactive: 1 nM -3.75% | 8.33 nM 3.77% | 100 nM 3.45% | 833.33 nM 0.4% | 10000 nM -1.48%

c1cc2c(cc1[C@H]1OC[C@H]3[C@@H]1CO[C@@H]3c1ccc3c(c1)OCO3)OCO2 [sesamin]
inactive: 1 nM -1.62% | 8.33 nM -0.09% | 100 nM -0.37% | 833.33 nM 0.48% | 10000 nM -1.08%

COc1ccc2cc(-c3cc(-c4cc(Cl)cc(Cl)c4)nn3[C@@H](C)c3ccc(C(=O)NCCC(=O)O)cc3)ccc2c1
inactive: 1 nM -1.85% | 8.33 nM -0.02% | 100 nM 0.97% | 833.33 nM 4.66% | 10000 nM 4.95%

C[N+]1(C)[C@@H]2CC[C@H]1C[C@@H](OC(=O)C(O)c1ccccc1)C2 (stereo not given in full) [homatropine-methylbromide]
inactive: 1 nM 0.79% | 8.33 nM 1.12% | 100 nM 0.14% | 833.33 nM 0.62% | 10000 nM 0.96%

C[C@]12CCC(=O)C=C1CC[C@@H]1[C@@H]2CC[C@@]2(C)[C@H]1CC[C@]2(C)O [17-alpha-Methyltestosterone]
inactive: 1 nM 0.59% | 8.33 nM 1.3% | 100 nM -0.05% | 833.33 nM 1.19% | 10000 nM 1.92%

O=C1c2c(O)cccc2C([C@@H]2O[C@H](CO)[C@@H](O)[C@H](O)[C@H]2O)c2cc(CO)cc(O)c21 (stereo not given in full) [aloin]
inactive: 1 nM -0.62% | 8.33 nM 0.1% | 100 nM -0.43% | 833.33 nM 1.27% | 10000 nM 1.29%

CO[C@H]1CC[C@@H](C(=O)c2ccc3nc4c(cc3c2)CCCO4)CC1
inactive: 1 nM -1.37% | 8.33 nM 0.02% | 100 nM -1.45% | 833.33 nM -0.98% | 10000 nM -2.81%

Cc1cc(SCc2sc(-c3ccc(C(F)(F)F)c(F)c3)nc2C)ccc1OCC(=O)O
inactive: 1 nM 0.88% | 8.33 nM 1.12% | 100 nM -2.76% | 833.33 nM -1.29% | 10000 nM -1.19%

COc1cc2c(cc1F)C(c1ccccc1Cl)=Nc1c(n[nH]c1C)N2
inactive: 1 nM 1.86% | 8.33 nM 1.62% | 100 nM -1.34% | 833.33 nM 2.98% | 10000 nM 2.4%

O=c1cc(-c2ccccc2)oc2cc(O)cc(O)c12 [chrysin]
inactive: 1 nM -1.5% | 8.33 nM 0.24% | 100 nM -1.23% | 833.33 nM -7.18% | 10000 nM -3.61%

CC(C)[C@H](N)C(=O)OCC(CO)OCn1cnc2c(=O)nc(N)[nH]c21 (mixture of isomers) [valganciclovir]
inactive: 1 nM 6.98% | 8.33 nM 8.27% | 100 nM 4.51% | 833.33 nM 8.72% | 10000 nM 1.96%

FCc1ccc(OCCOc2ccc(Cl)cc2Cl)c(Cl)n1
inactive: 1 nM 2.16% | 8.33 nM 2.42% | 100 nM 2.11% | 833.33 nM 1.12% | 10000 nM 1.65%

CC(C)C[C@H](NC(=O)[C@@H](COC(C)(C)C)NC(=O)[C@H](Cc1ccc(O)cc1)NC(=O)[C@H](CO)NC(=O)[C@H](Cc1c[nH]c2ccccc12)NC(=O)[C@H](Cc1cnc[nH]1)NC(=O)[C@@H]1CCC(=O)N1)C(=O)N[C@@H](CCCNC(=N)N)C(=O)N1CCC[C@H]1C(=O)NNC(N)=O [goserelin-acetate]
inactive: 1 nM 1.97% | 8.33 nM 1.03% | 100 nM 2.63% | 833.33 nM -0.57% | 10000 nM 5.2%

CN1C(C(=O)Nc2ccccn2)=C(O)c2sc(Cl)cc2S1(=O)=O [lornoxicam]
inactive: 1 nM -2.9% | 8.33 nM -0.66% | 100 nM -1.36% | 833.33 nM 0.9% | 10000 nM -0.69%

S=C(NC1CCCCC1)N1CCC(c2cnc[nH]2)CC1 [thioperamide]
inactive: 1 nM 1.24% | 8.33 nM 1.61% | 100 nM -0.03% | 833.33 nM 0.28% | 10000 nM -2.39%

C=CCN1C[C@H](C(=O)N(CCCN(C)C)C(=O)NCC)C[C@@H]2c3cccc4[nH]cc(c34)C[C@H]21 [cabergoline]
inactive: 1 nM -19% | 8.33 nM -12.2% | 100 nM -10% | 833.33 nM -8.73% | 10000 nM -14.1%

C[N+](C)(C)CC[N+]1(C)Cc2c(Cl)c(Cl)c(Cl)c(Cl)c2C1 [chlorisondamine-diiodide]
inactive: 1 nM 0.2% | 8.33 nM -3.86% | 100 nM -0.88% | 833.33 nM 1.41% | 10000 nM -1.63%

C[C@H](NC[C@H](O)CP(=O)(O)Cc1ccccc1)c1ccc(Cl)c(Cl)c1
inactive: 1 nM 2.41% | 8.33 nM 3.89% | 100 nM 1.35% | 833.33 nM 1.79% | 10000 nM 4.47%

CCCC(=O)C1(c2ccccc2)CCN(C(=O)[C@@H](Cc2ccc(OC)cc2)NC(=O)[C@@H](N)Cc2cncn2C)CC1
inactive: 1 nM 0.65% | 8.33 nM -1.21% | 100 nM 0.17% | 833.33 nM -1.38% | 10000 nM 0.37%

Cc1cc(CN2CCN(c3c(Br)cnc4nc(-c5ccc(N6CCN(C)CC6)cc5)[nH]c34)CC2)no1
inactive: 1 nM -1.63% | 8.33 nM -1.4% | 100 nM -0.54% | 833.33 nM -5% | 10000 nM -6.41%

CCN(CC)CCCC(C)Nc1c2ccc(Cl)cc2nc2ccc(OC)cc12 (stereo not given) [mepacrine]
inactive: 1 nM 3.59% | 8.33 nM 0.39% | 100 nM 5.65% | 833.33 nM 5.16% | 10000 nM -17.4%

CCn1c(=O)c(-c2cc[nH]n2)cc2c(C)nc(N)nc21 [voxtalisib]
inactive: 1 nM 2.67% | 8.33 nM 3.03% | 100 nM 1.3% | 833.33 nM 0.46% | 10000 nM -4.32%

Cc1c(CC(C)(C)C(=O)O)n(Cc2ccc(Cl)cc2)c2ccc(F)cc12
inactive: 1 nM 3.46% | 8.33 nM 2.25% | 100 nM 4.56% | 833.33 nM 3.57% | 10000 nM 1.6%

CC1(C)C(/C=C/C=C/C=C/C=C2\N(CCCCS(=O)(=O)O)c3ccc4ccccc4c3C2(C)C)=[N+](CCCCS(=O)(=O)[O-])c2ccc3ccccc3c21 [indocyanine-green]
inactive: 1 nM -0.13% | 8.33 nM 1.53% | 100 nM 0.85% | 833.33 nM 1.22% | 10000 nM 0.23%

C[C@]12CC[C@@H](O)C[C@H]1CC[C@@H]1[C@@H]2CC[C@]2(C)C(=O)CC[C@@H]12 [3-alpha-hydroxy-5-beta-androstan-17-one]
inactive: 1 nM -1.07% | 8.33 nM 1.38% | 100 nM 2.2% | 833.33 nM 3% | 10000 nM 2.64%

O=C(O)C(=O)CBr [3-bromopyruvate]
inactive: 1 nM -3.69% | 8.33 nM 1.4% | 100 nM 4.96% | 833.33 nM 0.7% | 10000 nM 1.43%

C=C1C[C@]23C[C@@]1(O)CC[C@H]2[C@@]12C=C[C@H](O)[C@@](C)(C(=O)O1)[C@H]2[C@@H]3C(=O)O
inactive: 1 nM 0.13% | 8.33 nM 0.82% | 100 nM 1.4% | 833.33 nM 2.17% | 10000 nM -0.14%

COc1ccccc1N1CCN(CCN(C(=O)C2CCCCC2)c2ccccn2)CC1
inactive: 1 nM -3.64% | 8.33 nM -4.61% | 100 nM -0.56% | 833.33 nM 3.47% | 10000 nM -0.29%

O[C@@H]1CCCC[C@H]1N1CCC(c2ccccc2)CC1 (racemic) [vesamicol]
inactive: 1 nM 0.17% | 8.33 nM 1.74% | 100 nM 0.78% | 833.33 nM 1.42% | 10000 nM 1.14%
